Compound activity from PubChem BioAssay.
NS1 function inh = qHTS Assay for Inhibitors of Influenza NS1 Protein Function; Potency, µM (titrated, usually from 46.1 µM), for the others: at the top dose activity, positive = more growth; 270,000 tested, 0.4% active; AID 2326, 2010; calls by dose curve; note: actives are rising curves; nearly all actives have a fitted effect of over 50% in size
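Compounds were scored for reversing the slow growth caused by influenza A NS1 in S. cerevisiae, measured by optical density at 600 nm. Assay medium contained 2% galactose at pH 6.0; NS1-free yeast of the same strain were the positive control.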
Cruzain inh Det = qHTS Assay for Promiscuous and Specific Inhibitors of Cruzain (with detergent) | purified cruzain, Z-FR-AMC fluorescence, 0.01% Triton | Potency, µM, inactives show max response, negative = inhibition, actives largely listed as inhibitors | 200,000 tested, 0.43% active | AID 1478, 2009;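 note: plate controls were neutral wells for no effect and buffer without enzyme for full effect; nearly all actives have a fitted effect of over 40% in size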
Target sequence (P25779 123-467 limits assumed): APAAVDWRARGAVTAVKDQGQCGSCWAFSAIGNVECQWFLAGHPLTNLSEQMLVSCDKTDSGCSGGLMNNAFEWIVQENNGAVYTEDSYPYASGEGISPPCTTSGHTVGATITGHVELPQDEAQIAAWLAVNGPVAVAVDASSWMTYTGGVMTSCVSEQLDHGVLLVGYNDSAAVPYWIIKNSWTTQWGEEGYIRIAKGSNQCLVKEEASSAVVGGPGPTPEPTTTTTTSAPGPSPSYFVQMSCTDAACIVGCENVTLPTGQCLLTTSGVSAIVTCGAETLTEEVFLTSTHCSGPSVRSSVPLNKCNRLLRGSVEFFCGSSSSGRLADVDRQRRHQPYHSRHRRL
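Sodium acetate buffer (100 mM, pH 5.5) containing 5 mM DTT and 0.01% Triton X-100 hosted 1.5 nM cruzain and test compound for 15 min at room temperature. Cleavage of 2 uM Z-FR-AMC was then tracked by fluorescence.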
Cruzain noTriton = qHTS Assay for Promiscuous and Specific Inhibitors of Cruzain (without detergent) | Cruzipain (Trypanosoma cruzi), P25779 | 200,000 tested, 2.3% active | Potency, µM, for the others: max response, negative = inhibition, most hits filed as inhibitors | purified cruzain, Z-FR-AMC fluorescence, no detergent;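 note: plate controls were enzyme without inhibitor for no effect and buffer without enzyme for full effect; nearly all actives have a fitted effect of over 40% in size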
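Purified cruzain at 1.5 nM, pre-incubated 15 min with compound at room temperature in 100 mM sodium acetate pH 5.5, 5 mM DTT, 0.00005% Triton X-100. Reaction started with 2 uM Z-FR-AMC; AMC fluorescence increase over 60 s gives rate.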
Numbers without * were called inactive; u = inconclusive; x = no result shown. Only a selection was taken, and hits are over-represented in it overall. Unless noted, calls come from the whole dose curve; as a rule, active = well fitted curve in the direction sought with a large enough effect; inconclusive = small, poorly fitted or top-dose-only effect, or another doubt; inactive = no such curve, though single readings can be large; an effect the other way counts as inactive or inconclusive. Potency is the fitted concentration of half-maximal effect.

SMILES	NS1 function inh	Cruzain inh Det	Cruzain noTriton
COc1cc(C(=O)N2CCN(C(=O)C3COc4ccccc4O3)CC2)cc(OC)c1OC (stereo not given)	-8%	x	x
CCOc1ccc(N2C(=O)N(Cc3ccc(C)cc3C)c3ccccc3S2(=O)=O)cc1	x	0%	25µM*
CCCCCC(=O)Nc1nc(C)c(-c2csc(Nc3cc(OC)ccc3OC)n2)s1	12%	5%	u
COc1ccc(CNCCCSc2nnnn2-c2ccccc2)cc1	x	0%	-19%
OC(CNC1CCCC1)COCCOc1ccc(Br)cc1 (stereo not given)	-1%	x	x
O=C(/C=C/c1ccc(O)c(O)c1)O[C@H](Cc1ccc(O)c(O)c1)C(=O)O	5.6µM*	x	x
CCOC(=O)c1cc2sccc2n1CC(=O)Nc1ccc(OC)cc1OC	-2%	-3%	26%
COc1ccc(-c2[nH]n(-c3ccc([N+](=O)[O-])cc3)c(=O)c2C=NCc2ccc(F)cc2)cc1	4%	-6%	25µM*
O=S(=O)(Nc1nc2ccccc2nc1N1CCc2ccccc2C1)c1ccc(Cl)cc1	-2%	-5%	-76%
COc1ccc2c(Sc3ccc(C)cc3)c(C(=O)NCCc3ccccc3)[nH]c2c1	x	-3%	16µM*
COc1cc(OC)c2c(-c3cccc(/C=C/c4ccc(F)cc4)c3)cc(=O)oc2c1	x	3%	10µM*
COc1ccc2c(CC(=O)N[C@@H](Cc3c[nH]c4ccccc34)C(=O)O)cc(=O)oc2c1	2%	x	x
CCn1c(-c2cc(-c3cccc(OC)c3)nc3ccccc23)n[nH]c1=S	11%	-13%	5%
CN1CCN(c2oc(/C=C/c3ccc(F)cc3)nc2C#N)CC1	x	25µM*	25µM*
Brc1cccc(C2Nc3cccc4cccc(c34)N2)c1	3%	x	x
COc1cc(C2c3[nH]c4ccccc4c3C[C@@H]3C(=O)N(Cc4ccco4)CC(=O)N23)cc(OC)c1OC (stereo not given in full)	9%	x	x
CCC(=O)Nc1nnc(SCC(=O)c2ccc3c(c2)Cc2ccccc2-3)s1	9%	5%	20µM*
COc1cc(OC)cc(C(=O)N[C@H](C(=O)Nc2cccc(S(=O)(=O)N3CCCC3)c2)C(C)C)c1	-31%	x	x
O=C(c1ccncc1)N1CCc2ccccc2C1	1%	x	x
COc1cc2cc(C(c3nnnn3C(C)(C)C)N3CCc4ccccc4C3)c(=O)[nH]c2cc1OC (stereo not given)	-25%	-11%	u
N=P(N1CCOCC1)(N1CCOCC1)C12CC3CC(CC(C3)C1)C2	-1%	28µM*	25µM*
CC(C)C(NS(=O)(=O)c1cccs1)C(=O)NCCCN1CCCCCC1 (stereo not given)	-5%	x	x
COc1ccc(-n2c(SCc3nc(-c4ccc(C)cc4)no3)nnc2-c2ccccc2)cc1	x	-6%	u
COc1ccc(/C=C/C(=O)Nc2cc(S(=O)(=O)N3CCCCC3)ccc2N2CCCCC2)cc1OC	4%	-2%	-28%
COc1ccc(NC(=O)CN(C)S(=O)(=O)c2ccc3c(c2)NC(=O)CS3)cc1	1%	x	x
SMILES	NS1 function inh	Cruzain inh Det	Cruzain noTriton
O=C(C1=C[C@@H]2[C@H]3C(=O)N(c4cccc(Cl)c4)C(=O)[C@H]3[C@@H](C(=O)c3ccc(Cl)cc3)N2C=C1)c1ccccc1	15%	0%	16µM*
Cc1ccc(C(=O)N2CCc3cc(CNS(=O)(=O)c4ccc(Cl)s4)ccc32)cc1	x	-2%	u
O=C(CSc1nnc(-c2ccccc2)c(-c2ccccc2)n1)Nc1ncc(Cl)cc1Cl	0%	-11%	32µM*
CCCn1c(=N)c(S(=O)(=O)c2ccc(F)cc2)cc2c(=O)n3ccccc3nc21	2%	x	x
COC(=O)c1c(NC(=O)c2ccco2)sc2c1CC(C)(C)NC2(C)C	22%	x	x
CCN(CC)C(=O)CSc1nc2cccnc2n1-c1ccccc1OC	-1%	-2%	-7%
COC(=O)CSc1nnc(NC(=O)/C=C\c2ccc3c(c2)OCO3)s1	4%	2%	-12%
N#C/C(=C\c1cc([N+](=O)[O-])c(N2CCOCC2)cc1N1CCOCC1)c1nc2ccccc2[nH]1	5%	-8%	u
O=C(CN1CCN(S(=O)(=O)c2ccc(F)cc2)CC1)Nc1ccc2c(c1)OCO2	0%	5%	-7%
Cc1nc(NC(=O)CC(C)C)sc1-c1csc(Nc2ccc(Cl)cc2)n1	23%	2%	13µM*
O=C(COc1ccc(F)cc1)NCCCn1ccnc1	7%	x	x
Cc1cc(C)c(OCC(=O)OCC(=O)NC2CCCCCCC2)c(C)c1	-36%	x	x
CCOc1ccc(/C(O)=C2/C(=O)C(=O)N(c3ncccn3)C2c2ccc(C)cc2)cc1 (stereo not given)	4%	x	x
CCC(C)C(=O)Nc1nc(C)c(-c2csc(Nc3ccccc3OC)n2)s1 (stereo not given)	20%	-2%	u
CN(C)S(=O)(=O)c1cccc(NC(=O)C(c2ccccc2)c2ccccc2)c1	-2%	x	x
COc1ccc(NS(=O)(=O)c2ccc(O)c(C(=O)OCC(=O)Nc3ccc4c(c3)OCCO4)c2)cc1	20%	-3%	7.9µM*
COc1ccc(Br)c2c1-c1nc(NC(=O)c3cccc(C)c3)sc1C2	x	-2%	6.3µM*
Cc1c(/C(O)=C2\C(=O)C(=O)N(CCCN(C)C)C2c2ccncc2)cnn1-c1ccccc1 (stereo not given)	2%	-1%	-9%
O=C(COc1ccc(S(=O)(=O)N2CCCCC2)cc1)NCc1ccncc1	-6%	1%	2%
COC(=O)N(NC(=O)C(O)(c1ccccc1)c1ccccc1)c1ccc(C)cc1	-13%	-2%	2%
CCCc1nnc(NC(=O)c2cc3ccccc3oc2=O)s1	0%	2%	-9%
CC(=O)c1cccc(NC(=O)C(OC(=O)c2cccc(S(=O)(=O)N(C)c3ccccc3)c2)c2ccccc2)c1 (stereo not given)	u	-1%	25µM*
Cc1ccc(S(=O)(=O)NC2CCC(C(=O)O)CC2)cc1 (stereo not given)	11%	3%	-1%
O=C(NCCc1ccccc1)C(=O)N/N=C/c1ccc2c(c1)OCO2	19%	5%	20µM*
O=C(N/N=C1/C(=O)c2cccc3cccc1c23)c1ccc(Cl)cc1	4%	10µM*	-27%
SMILES	NS1 function inh	Cruzain inh Det	Cruzain noTriton
COc1ccccc1NC(=O)C1=C(C)NC(SCC(=O)c2ccc(C)cc2)=C(C#N)C1c1ccco1 (stereo not given)	10%	-10%	13µM*
COc1ccccc1-c1nnc(SC/C(O)=C(\C#N)c2nc3ccccc3[nH]2)n1C1CCCCC1	u	-11%	-29%
COc1ccc(C(=O)Nc2oc(-c3ccccc3)c(-c3ccccc3)c2C#N)cc1OC	3%	-1%	-4%
O=c1cc(-c2ccccc2)nc2nc(-c3ccco3)[nH]n12	0%	-1%	0.4µM*
COc1ccc(OC)c(/C=N\NC(=O)c2ccc(-c3ccccc3)cc2)c1	-9%	x	x
CNC(=O)c1ccc(-c2sc3nc(N4CCOCC4)c4c(c3c2N)CC(C)(C)OC4)o1	21%	-20%	u
Cc1nn(-c2nc3ccccc3s2)c(N)c1-c1ccccc1	14%	-1%	u
O=C(OCc1nc2scc(-c3ccccc3)c2c(=O)[nH]1)c1cccc([N+](=O)[O-])c1	2%	-7%	25µM*
CCc1nnc(NS(=O)(=O)c2ccc(NC(=O)c3cc(Cl)ccc3Cl)cc2)s1	11%	x	x
